The values that follow come from PubChem BioAssay.

Molecules are shown by their SMILES. “And” between values parts separate entries of the source, which are not always exact repeats. Equal entries are not always repeated. Results filed as inconclusive are left out. For some of these results: Entries with a potency or affinity are not part of this list. The source made the active and inactive calls. Unless noted, how the calls were made is not given here.

The term inhibition denotes the relative decrease from the control value, in per cent. As a reminder, the AC50 is the concentration at which the activity in the assay is half-maximal. For orientation: IC50 means the concentration that gives 50% inhibition. In general, viability refers to a per cent measure of how many cells are alive, often set against a control. The term remaining activity denotes the signal under treatment as a percentage of the control signal.

Experiment [1] can be described thus: antimalarial activity against Dd2 strain (AID 2302;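 active means growth inhibition above 50% at the single 2 µM test dose, taken to imply half-maximal potency below 2 µM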;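 further: 0% = DMSO untreated growth and 100% = chloroquine plus artemisinin killed control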). The following applies: P. falciparum Dd2 in RBCs, LDH growth readout, 72 h; at 2 µM; stronger effect = higher value.
Experiment [2] is described as follows: human hepatoma cell viability loss – ATP luminescence, cytotoxicity control for P. falciparum antimalarial project, primary screen (AID 2303;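 active means inhibition above 50%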;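 further: 0% = DMSO wells and 100% = digitonin-killed cells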). The following applies: HepG2 viability, 24-48 h, at 10 µM, stronger effect = higher value.
For experiment [3], the target named is L-lactate dehydrogenase (Plasmodium falciparum (isolate CDC / Honduras)) (UniProt Q27743). In words: PfLDH activity inhibition – cell lysate, 3D7 strain, counter-screen for P. falciparum growth inhibition project (AID 2304).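 Further: 0% = vehicle and 100% = reference inhibitor.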 The following applies: P. falciparum 3D7 crude extract, LDH APAD/NBT absorbance; at 2 µM; stronger effect = higher value. Background: Counterscreens check selectivity or assay interference.

A short description of experiment [4]: inhibition of 3D7 malaria parasite growth – strain 3D7 (AID 2306).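 Further: 0% = DMSO wells and 100% = chloroquine plus artemisinin control wells.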 To be noted: P. falciparum 3D7 erythrocytic growth, LDH absorbance, 72 h; at 2 µM; stronger effect = higher value.
In experiment [5] the target is Calcium-dependent protein kinase 1 (Plasmodium falciparum (isolate 3D7)) (UniProt P62344). As to the kind of experiment: PfCDPK1 kinase inhibitors, biochemical, TCAMS library (AID 1159585; cut-off not given, nearly all actives have IC50 up to about 0.98 µM;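 further: inhibitors leave more ATP so luminescence rises with inhibition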). The following applies: recombinant PfCDPK1, Kinase-Glo ATP depletion luminescence.
In experiment [6] the target is Plasmodium falciparum protein kinase 6 (PK6, PF3D7_1337100) (UniProt Q8IDW1). As to the kind of experiment: PfPK6 kinase inhibitors, biochemical, TCAMS library (AID 1159586). The following applies: recombinant PfPK6, Kinase-Glo ATP depletion luminescence.
Experiment [7] concerns the target Protein kinase 7 (PK7), Plasmodium falciparum 3D7 (PF3D7_0213400) (UniProt Q7YTF7). In words: inhibition of Plasmodium PK7 catalytic activity – biochemical, TCAMS antimalarial set, Kinase-Glo luminescence (AID 1159587). The following applies: recombinant PfPK7, Kinase-Glo ATP depletion luminescence. (In general: In Kinase-Glo more light means more ATP remaining.)
In experiment [8] the target is Calcium-dependent protein kinase 4 (Plasmodium falciparum (isolate 3D7)) (UniProt Q8IBS5). As to the kind of experiment: PfCDPK4 kinase inhibitors, biochemical, TCAMS library (AID 1159588; cut-off not given, nearly all actives have IC50 up to about 0.91 µM). To be noted: recombinant PfCDPK4, Kinase-Glo ATP depletion luminescence.
Experiment [9] is described as follows: viability loss in pontine glioma line – cell-based, SU-DIPG-XVII, MIPE5.0, CellTiter-Glo, qHTS, dose response (AID 1347060; cut-off not given, nearly all actives have AC50 up to about 26 µM;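 further: cells exposed to compound for 48 hours before viability readout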). The following applies: CellTiter-Glo ATP luminescence.
Experiment [10] can be described thus: viability loss in pontine glioma line – cell-based, SU-DIPG-XIII, MIPE4.0, CellTiter-Glo, qHTS, dose response (AID 1347061; cut-off not given, nearly all actives have AC50 up to about 37 µM;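 further: cells exposed to compound for 48 hours before readout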). To be noted: CellTiter-Glo ATP luminescence. In general terms: Cellular ATP, detected with luciferase, serves as a proxy for viable cell number.
Experiment [11] is described as follows: viability loss in pontine glioma line – cell-based, JHH-DIPG-1, MIPE4.0, CellTiter-Glo, qHTS, dose response (AID 1347062; cut-off not given, nearly all actives have AC50 up to about 27 µM;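 further: cells exposed to compound for two days before readout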). The following applies: JHH-DIPG-1 viability, CellTiter-Glo ATP luminescence.
Experiment [12] can be described thus: viability loss in pontine glioma line – cell-based, SU-DIPG-IV, MIPE4.0, CellTiter-Glo, qHTS, dose response (AID 1347063; cut-off not given, nearly all actives have AC50 up to about 30 µM;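 further: compound exposure lasted 48 hours before the viability readout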). To be noted: CellTiter-Glo ATP luminescence.
The nature of experiment [13]: viability loss in pontine glioma line – cell-based, SU-DIPG-XIII, MIPE5.0, CellTiter-Glo, qHTS, dose response (AID 1347064; cut-off not given, nearly all actives have AC50 up to about 23 µM;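 further: cells exposed to compound for 48 hours before the viability read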). To be noted: CellTiter-Glo ATP luminescence.
Experiment [14] can be described thus: viability loss in pontine glioma line – cell-based, SU-DIPG-XXV, MIPE5.0, CellTiter-Glo, qHTS, dose response (AID 1347065; cut-off not given, nearly all actives have AC50 up to about 26 µM;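 further: cells exposed to compound for 48 hours before ATP readout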). To be noted: CellTiter-Glo ATP luminescence.
Experiment [15] can be described thus: JHH-DIPG-1 glioma cell viability, MIPE5.0 library, CellTiter-Glo luminescence, qHTS (AID 1347067; cut-off not given, nearly all actives have AC50 up to about 26 µM;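 further: cells exposed to compound for 48 hours before readout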). To be noted: JHH-DIPG-1 glioma viability, CellTiter-Glo ATP luminescence.
The nature of experiment [16]: growth inhibition of DIPG cells – cell-based, MIPE5.0 library, qHTS (AID 1347068; cut-off not given, nearly all actives have IC50 up to about 30 µM;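 further: cells exposed to compound for 48 hours before viability readout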). To be noted: SU-DIPG-XXV viability.
Experiment [17] can be described thus: viability loss with induced miR-34 in A549 – imaging, A549 dox-inducible miR-34, nuclei and caspase counts, primary screen (AID 1347080;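 active means compounds whose cell count with miR-34 switched on is under 0.7 times the count with it off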). To be noted: A549 miR-34 inducible, Hoechst nuclei count, 48 h.
Experiment [18] can be described thus: MELAS cybrid and Rieske KO viability enhancers – cell-based, MELAS cybrids, Rieske KO mouse fibroblasts, CellTiter-Glo, primary screen (AID 1508586;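 active means mean z-score across replicates of 1.96 or higher in either the MELAS or the Rieske mutant cell line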;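 further: z relative to plate mean and SD of compound and empty wells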). The following applies: low glucose.
The nature of experiment [19]: P. berghei load reduction in hepatocytes – cell-based, HepG2, luciferase luminescence, HepG2 viability, primary screen (AID 624349; in the data active means parasite load remaining mostly below about 12%, no sharp cut-off; inactive means mostly above about 10%;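 further: 100% = mean of DMSO negative control wells on the same plate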). To be noted: P. berghei liver stage in HepG2, luciferase luminescence, concentration not given here; parasite load remaining: stronger effect = lower value; viability: measured here: HepG2 viability without parasites.
Experiment [20] has as its system Aerobactin synthetase IucA (Klebsiella pneumoniae). As to the kind of experiment: inhibition of K. pneumoniae IucA enzyme – biochemical, Tocris library, absorbance (AID 1345561).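 Further: 100% = enzyme without compound and 0% = no enzyme.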 To be noted: purified IucA enzyme assay, absorbance (OD) read-out; stronger effect = lower value;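 tested at 8 µM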.
Experiment [21] is described as follows: growth inhibition of DIPG cells – cell-based, MIPE4.0 library, CellTiter-Glo luminescence, qHTS (AID 1347066; cut-off not given, nearly all actives have AC50 up to about 30 µM;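 further: cells exposed to compound for 48 hours before readout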). The following applies: SU-DIPG-VI viability, CellTiter-Glo ATP luminescence.
Experiment [22] is described as follows: galactose survival enhancers in mitochondrial complex I cybrids – cell-based, galactose medium, ATP luminescence, primary screen (AID 1645843;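 active means z-score of at least 1.8 in each of two replicates, scored against plate mean and spread of sample wells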;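 further: positive z means more ATP and so rescue of galactose-driven cybrid death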). To be noted: complex I mutant cybrid cells, 72 h, stronger effect = higher value.
Setting [23] is: stronger effect = lower value, cell number ratio, induced over uninduced.
[24] abbreviates: measured here: relative caspase fold change +Dox/-Dox.
[25] abbreviates: measured here: total cells with miR-34 induction, stronger effect = lower value.
The mark [26] stands for this setting: measured here: total cells without miR-34 induction.
Where [27] appears, read: MELAS cybrid survival, CellTiter-Glo 48 h, stronger effect = higher value.
[28] abbreviates: Rieske KO mouse fibroblast survival, CellTiter-Glo 72 h.

Calcium-dependent protein kinase 1 (Plasmodium falciparum (isolate 3D7)), sequence (P62344 whole entry, looked up): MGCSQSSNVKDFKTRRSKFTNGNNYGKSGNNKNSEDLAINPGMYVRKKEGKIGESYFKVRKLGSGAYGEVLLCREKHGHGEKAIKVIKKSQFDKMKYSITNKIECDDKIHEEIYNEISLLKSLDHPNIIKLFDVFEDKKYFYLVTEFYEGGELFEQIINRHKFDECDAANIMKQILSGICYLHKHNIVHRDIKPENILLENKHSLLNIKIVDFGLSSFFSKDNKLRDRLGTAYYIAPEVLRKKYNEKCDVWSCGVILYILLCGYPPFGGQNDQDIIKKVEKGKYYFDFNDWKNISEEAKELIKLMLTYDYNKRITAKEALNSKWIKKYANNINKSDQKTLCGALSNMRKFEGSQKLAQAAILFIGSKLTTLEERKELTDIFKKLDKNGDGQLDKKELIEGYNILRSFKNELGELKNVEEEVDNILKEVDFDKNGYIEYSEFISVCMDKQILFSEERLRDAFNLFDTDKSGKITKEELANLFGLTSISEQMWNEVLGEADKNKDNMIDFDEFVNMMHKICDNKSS
Calcium-dependent protein kinase 4 (Plasmodium falciparum (isolate 3D7)), sequence (Q8IBS5 whole entry, looked up): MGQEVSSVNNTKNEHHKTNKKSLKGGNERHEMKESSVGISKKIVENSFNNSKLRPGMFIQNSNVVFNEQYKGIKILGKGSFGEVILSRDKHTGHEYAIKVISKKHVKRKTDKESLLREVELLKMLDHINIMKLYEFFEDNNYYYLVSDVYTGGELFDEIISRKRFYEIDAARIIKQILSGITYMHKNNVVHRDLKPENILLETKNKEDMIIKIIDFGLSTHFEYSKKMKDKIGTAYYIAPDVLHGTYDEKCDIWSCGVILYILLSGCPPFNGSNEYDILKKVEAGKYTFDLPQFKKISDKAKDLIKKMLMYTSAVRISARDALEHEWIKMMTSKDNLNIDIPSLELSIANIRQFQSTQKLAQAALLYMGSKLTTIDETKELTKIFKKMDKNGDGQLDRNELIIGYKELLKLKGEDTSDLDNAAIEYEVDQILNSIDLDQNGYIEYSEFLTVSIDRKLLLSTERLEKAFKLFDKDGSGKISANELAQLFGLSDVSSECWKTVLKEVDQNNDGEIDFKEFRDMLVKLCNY
Plasmodium falciparum protein kinase 6 (PK6, PF3D7_1337100), sequence (Q8IDW1 1-305): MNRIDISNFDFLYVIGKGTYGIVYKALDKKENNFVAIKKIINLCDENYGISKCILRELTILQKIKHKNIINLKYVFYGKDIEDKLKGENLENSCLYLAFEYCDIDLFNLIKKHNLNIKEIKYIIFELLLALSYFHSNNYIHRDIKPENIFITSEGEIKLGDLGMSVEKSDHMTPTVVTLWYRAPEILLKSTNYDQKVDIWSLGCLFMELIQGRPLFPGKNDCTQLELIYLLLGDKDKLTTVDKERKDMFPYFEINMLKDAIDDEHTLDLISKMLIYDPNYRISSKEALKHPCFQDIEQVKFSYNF
Protein kinase 7 (PK7), Plasmodium falciparum 3D7 (PF3D7_0213400), sequence (Q7YTF7 1-343): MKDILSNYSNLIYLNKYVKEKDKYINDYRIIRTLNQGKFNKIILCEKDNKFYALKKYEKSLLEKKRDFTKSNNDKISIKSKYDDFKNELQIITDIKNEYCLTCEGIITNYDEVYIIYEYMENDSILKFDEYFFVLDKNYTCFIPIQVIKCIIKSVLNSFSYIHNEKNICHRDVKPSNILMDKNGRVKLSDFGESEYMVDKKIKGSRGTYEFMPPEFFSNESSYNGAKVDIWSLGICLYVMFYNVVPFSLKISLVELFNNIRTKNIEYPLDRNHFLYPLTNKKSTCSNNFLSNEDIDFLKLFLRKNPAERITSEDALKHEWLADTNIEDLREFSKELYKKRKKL
L-lactate dehydrogenase (Plasmodium falciparum (isolate CDC / Honduras)), sequence (Q27743 whole entry, looked up): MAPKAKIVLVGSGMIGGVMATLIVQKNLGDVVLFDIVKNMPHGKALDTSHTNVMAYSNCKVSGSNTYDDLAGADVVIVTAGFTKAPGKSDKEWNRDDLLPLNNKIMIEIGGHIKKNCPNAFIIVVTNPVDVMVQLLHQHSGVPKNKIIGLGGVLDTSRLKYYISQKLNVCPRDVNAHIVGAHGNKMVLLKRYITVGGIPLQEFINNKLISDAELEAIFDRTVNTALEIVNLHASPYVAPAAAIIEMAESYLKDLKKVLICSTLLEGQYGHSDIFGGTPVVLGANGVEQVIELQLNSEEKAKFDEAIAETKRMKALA

Take `CCS(=O)(=O)Nc1ccc2[nH]c(O)c(C(=Nc3ccc(CN4CCCCC4)cc3)c3ccccc3)c2c1`: the growth inhibition in [1] is 74% (active); in experiment [4], 87% (active). Besides, the inhibition in [2] is 53% (active); in [3], 6% (inactive). Further, the outcome in experiment [5], in [6], in experiment [7] and in [8] was inactive. The AC50 in experiment [9] is 263 nM (active); in experiment [10], 662 nM (active); in experiment [11], 5900 nM (active); in experiment [12] it was 5900 nM (active); in [13] it was 263 nM (active); in [14], 83.3 nM (active). The AC50 in experiment [15] is 742 nM (active). Moreover, the IC50 in experiment [16] was 468 nM (active). Moreover, the fold change in [17] (setting [23]) is 1 (inactive); in [17] (setting [24]), 0.435. Further, the values for the cell count in experiment [17] (setting [25]) and in experiment [17] (setting [26]) were 720 and 718, respectively. Also, the z-score in [18] (setting [27]) was 0.158 (inactive); in experiment [18] (setting [28]), -2.81.
For `O=C(Nc1ccc2c(c1)CCN2C1CCN(Cc2cccc3cc[nH]c23)C1)c1ccco1` (stereo not drawn), the growth inhibition was 86% (active) in experiment [1] and 88% (active) in experiment [4]. Moreover, the inhibition is -1% (inactive) in [2] and 2% (inactive) in experiment [3]. For the same compound, the outcome in experiment [5], in [6], in experiment [7] and in [8] was inactive.
`O=C(C=Cc1cn(-c2ccccc2)nc1-c1cccs1)N1CCN(c2ccncc2)CC1`: the figures for the growth inhibition in experiment [1] and in experiment [4] were 61% (active) and 100% (active), respectively. Also, the results for the inhibition in experiment [2] and in experiment [3] were 31% (inactive) and 1% (inactive), respectively. The outcome in [5], in [6], in experiment [7] and in experiment [8] was inactive.
For `CCCC(C)Nc1nc(C)cc(N[C@@H](CC(C)C)C(=O)NCc2ccc(C)cc2)n1` (stereo partly drawn), the growth inhibition is 51% (active) in experiment [1] and 98% (active) in [4]. Besides, the inhibition in experiment [2] was 16% (inactive); in [3] it was -1% (inactive). In addition, the outcome in experiment [5], in [6], in [7] and in experiment [8] was inactive.
For `O=C(Nc1cc(C(F)(F)F)cc(C(F)(F)F)c1)c1cc(Cl)ccc1O`, the growth inhibition in [1] was 98% (active); in experiment [4] it was 90% (active). For the same compound, the inhibition is 84% (active) in [2] and 2% (inactive) in experiment [3]. For the same compound, in experiment [19], the parasite load remaining was 0.02% (inactive). Besides, in experiment [19], the viability stood at 51.5%. Moreover, the result in experiment [5], in experiment [6], in experiment [7] and in [8] was inactive. Also, the remaining activity in experiment [20] was 120% (inactive). Also, the AC50 was 1320 nM (active) in experiment [9]; 590 nM (active) in experiment [10]; 1870 nM (active) in experiment [11]; 1480 nM (active) in [12]; 1860 nM (active) in experiment [13]; 1320 nM (active) in [14]. For the same compound, the figures for the AC50 in experiment [21] and in experiment [15] were 209 nM (active) and 1480 nM (active), respectively. Also, the IC50 in experiment [16] is 2630 nM (active). For the same compound, the fold change is 0.989 (inactive) and 1.06 (inactive) in [17] (setting [23]); 0.581 and 1.23 in [17] (setting [24]). For the same compound, the cell count in experiment [17] (setting [25]) was 1480 and 1100; in [17] (setting [26]), 1500 and 1040. The z-score is 0.314 (inactive) in experiment [18] (setting [27]), -0.453 in [18] (setting [28]) and -0.7 (inactive) in experiment [22].
